Sampled rows, rich in hits. Any-hit rate of the full collection: about 2.4%.
WRN helicase inh-1: blocks human WRN helicase | Q14191 | WRN helicase unwinding, fluorescent forked duplex, kinetic | Potency, µM (highest dose often 114 µM), usual class: inhibitors | 360,000 tested, 0.46% active; further: nearly all actives have a fitted effect of over 55% in size
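WRN at 20 nM final preincubated with compound 15 min at room temperature; reaction started with 100 nM fluorophore/quencher forked duplex oligonucleotide and 2 mM ATP final. Unwinding followed kinetically by red fluorescence (ex 525, em 598 nm).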
Pol beta inh: blocks human DNA polymerase beta activity. P06746. 340,000 tested, 1.3% active. Potency, µM (doses to about 114 µM), usual class: inhibitors. Pol beta primer extension/strand displacement, fluorescence kinetic
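10 nM enzyme + cpd, 15 min RT; start with substrate 50 nM final; read 0 min and after 10 min RT. Corrected, normalized data; 4-parameter Hill curve fit.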
Pol kappa inh-1: inhibitors of human DNA polymerase kappa; 400,000 tested, 0.53% active; Q9UBT6; purified Pol kappa, fluorescent DNA synthesis assay, 10 min; Potency, µM (highest dose often 107 µM), hits mostly inhibitors; AID 588579
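Activity was followed as the change in fluorescence between reads at 0 and 10 min after starting the reaction with 50 nM substrate. Beforehand, 10 nM polymerase had been preincubated with compound for 15 min at room temperature.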
POLI inh: DNA polymerase iota (human) inhibition. Pol iota fluorescent replication assay, 10 min. Potency, µM (doses to about 115 µM), actives largely listed as inhibitors. 390,000 tested, 1% active
Target sequence (Q9UNA4 whole entry, looked up): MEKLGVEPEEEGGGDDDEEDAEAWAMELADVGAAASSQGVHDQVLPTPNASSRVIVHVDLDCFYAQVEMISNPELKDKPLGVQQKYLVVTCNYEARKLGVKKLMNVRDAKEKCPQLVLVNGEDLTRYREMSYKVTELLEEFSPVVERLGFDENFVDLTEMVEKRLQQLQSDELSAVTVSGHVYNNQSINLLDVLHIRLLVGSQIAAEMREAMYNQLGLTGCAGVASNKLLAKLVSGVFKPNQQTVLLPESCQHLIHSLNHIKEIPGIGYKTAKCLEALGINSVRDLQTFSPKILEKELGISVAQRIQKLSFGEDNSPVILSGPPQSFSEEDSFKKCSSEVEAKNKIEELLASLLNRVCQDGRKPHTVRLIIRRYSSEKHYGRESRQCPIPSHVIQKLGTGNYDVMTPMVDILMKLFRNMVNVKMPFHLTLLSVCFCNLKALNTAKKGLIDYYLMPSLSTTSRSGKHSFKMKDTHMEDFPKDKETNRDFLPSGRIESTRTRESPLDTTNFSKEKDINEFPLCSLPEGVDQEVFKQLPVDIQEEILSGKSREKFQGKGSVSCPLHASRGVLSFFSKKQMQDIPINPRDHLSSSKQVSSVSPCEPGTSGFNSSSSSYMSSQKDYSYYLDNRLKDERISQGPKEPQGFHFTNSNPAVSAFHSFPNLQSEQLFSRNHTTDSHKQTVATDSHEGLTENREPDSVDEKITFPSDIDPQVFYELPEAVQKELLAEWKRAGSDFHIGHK
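Pol iota at 10 nM preincubated 15 min with compounds at room temperature; reaction started with fluorescent substrate, 50 nM final. Fluorescence read kinetically at 0 and 10 min; buffer-only wells as negative control.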
Pol eta inh-1: inhibitors of human DNA polymerase eta. Q9Y253. recombinant Pol eta, fluorescent DNA replication assay. Potency, µM (titrated, usually from 114 µM), usual class: inhibitors. 390,000 tested, 1.2% active
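Fluorescent replication assay: 50 nM final substrate added after a 15 min room-temperature compound preincubation with 10 nM enzyme. Signal taken at 0 min and again at 10 min.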
FEN1 inh-1: inhibitors of human flap endonuclease 1; Potency, µM (doses to about 114 µM), actives largely listed as inhibitors; 390,000 tested, 0.35% active; Recombinant FEN1 flap cleavage, fluorescence, 15 min; P39748; further: nearly all actives have a fitted effect of over 65% in size
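Quantitative HTS format: each compound was titrated, incubated with 10 nM nuclease for 15 min at room temperature, then challenged with flap substrate at 50 nM final. Signal change over 15 min gave concentration–effect curves.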
Pol kappa inh-2: confirmation of human DNA polymerase kappa inhibitors. shares compounds with Pol eta inh-1. purified Pol-kappa, fluorescent strand-displacement substrate. Potency, µM, most hits filed as inhibitors. 920 tested, 76% active
Pol eta inh-2: confirmation of human DNA polymerase eta inhibitors; 2,600 tested, 64% active; Pol eta primer extension, TAMRA/BHQ fluorescence, 10 min; shares compounds with Pol eta inh-1; Potency, µM, usual class: inhibitors
FEN1 inh-2: confirmation of human FEN1 inhibitors. shares compounds with FEN1 inh-1. FEN1 flap cleavage, TAMRA/BHQ2 fluorogenic DNA substrate. Potency, µM, hits mostly inhibitors. 880 tested, 79% active; further: nearly all actives have a fitted effect of over 60% in size
WRN helicase inh-2: WRN helicase inhibition, cherry-pick retest; shares compounds with WRN helicase inh-1; WRN helicase DNA unwinding, fluorescence kinetic; Potency, µM (doses to about 57.1 µM), hits mostly inhibitors; 610 tested, 63% active; AID 720497; further: nearly all actives have a fitted effect of over 65% in size
TO DNA binding: DNA binding via thiazole orange displacement | Potency, µM (doses to about 57.1 µM), most hits filed as inhibitors | 610 tested, 10% active | shares compounds with WRN helicase inh-1 | thiazole orange DNA binding displacement, fluorescence;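 further: drop in dye fluorescence marks compound binding to DNA; nearly all actives have a fitted effect of over 60% in size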
BLM counter: blocks human BLM helicase in WRN counterscreen. shares compounds with WRN helicase inh-1. Recombinant BLM helicase DNA unwinding, red fluorescence. Potency, µM (titrated, usually from 57.1 µM), usual class: inhibitors. 610 tested, 60% active; further: nearly all actives have a fitted effect of over 60% in size
Large screens that a line does not name were inactive (follow-up assays come after a bar, where shown). The call rests on the fitted dose curve; in most records, active means well fitted curve in the direction sought with a large enough effect; inconclusive means small, poorly fitted or top-dose-only effect, or another doubt; inactive means no such curve, though single readings can be large; an effect the other way counts as inactive or inconclusive.

Cc1cccc(N2CCN(C(=O)c3cc4c(=O)[nH]c5ccc(C)cc5c4s3)CC2C)c1 (stereo not drawn)	none (no result: WRN helicase inh-1)
CCCCCCCC/C=C\CCCCCCCCN	none (no result: WRN helicase inh-1, Pol beta inh, POLI inh, Pol eta inh-1, FEN1 inh-1)
C=CCn1c(COc2ccc(F)cc2)nnc1SCC(=O)NC1CCCC1	none (no result: Pol beta inh)
CC(=O)Oc1cc(C(=O)OCC(=O)N2CCc3ccccc3C2)cc(OC(C)=O)c1OC(C)=O	WRN helicase inh-1 18µM, Pol kappa inh-1 40µM, POLI inh inconclusive, Pol eta inh-1 7.1µM, FEN1 inh-1 25µM (no result: Pol beta inh) | Pol kappa inh-2 17 | Pol eta inh-2 inconclusive | FEN1 inh-2 24 | WRN helicase inh-2 27µM | TO DNA binding inactive | BLM counter 22µM
COc1ccc(Sc2ccc(/C=C3\C(=O)NN(c4ccccc4)C3=O)o2)cc1	WRN helicase inh-1 inconclusive, Pol beta inh 45µM, Pol kappa inh-1 inconclusive, POLI inh 18µM, Pol eta inh-1 25µM | Pol eta inh-2 inconclusive | WRN helicase inh-2 22µM | TO DNA binding inactive | BLM counter 22µM
Cc1cc(O)c(Oc2cc(C)cc(O)c2O)c(O)c1	WRN helicase inh-1 28µM, Pol beta inh 3.5µM, Pol kappa inh-1 22µM, POLI inh 40µM, Pol eta inh-1 22µM, FEN1 inh-1 50µM | Pol eta inh-2 38 | WRN helicase inh-2 19µM | TO DNA binding inactive | BLM counter 22µM
O=C1NN(c2ccccc2)C(=O)/C1=C\c1coc2ccc(O)cc2c1=O	WRN helicase inh-1 inconclusive, Pol beta inh inconclusive, Pol kappa inh-1 inconclusive, POLI inh inconclusive, Pol eta inh-1 inconclusive | Pol eta inh-2 inconclusive | WRN helicase inh-2 inactive | TO DNA binding inactive | BLM counter inconclusive
O=C(Cn1ncc(Cl)c(Cl)c1=O)NC1CCCCC1	none (no result: Pol beta inh)
CC1C=CC(C)C(C(=O)O)C1C(=O)O (stereo not drawn)	WRN helicase inh-1 inconclusive, Pol beta inh 5.6µM, Pol kappa inh-1 40µM, POLI inh inconclusive, Pol eta inh-1 2.5µM | Pol eta inh-2 5.4 | WRN helicase inh-2 14µM | TO DNA binding inactive | BLM counter 4.8µM
CC(=O)N[C@H]1[C@H](O[C@@H]2c3ccc(c(Cl)c3)Oc3cc4cc(c3O[C@@H]3O[C@H](CO)[C@@H](O)[C@H](O)C3C)Oc3ccc(cc3Cl)C[C@H]3NC(=O)[C@@H](N)c5ccc(O)c(c5)Oc5cc(O)cc(c5)[C@H](NC3=O)C(=O)N[C@H]4C(=O)N[C@H]3C(=O)N[C@@H]2C(=O)N[C@@H](C(=O)O)c2cc(O)cc(O[C@H]4O[C@H](CO)[C@@H](O)C(O)[C@@H]4O)c2-c2cc3ccc2O)O[C@H](CO)[C@@H](O)[C@@H]1O (stereo partly drawn)	none (no result: WRN helicase inh-1, Pol beta inh, POLI inh, Pol eta inh-1, FEN1 inh-1)
O=C(N/N=C1/C(=O)c2cccc3cccc1c23)c1ccc(Cl)cc1	WRN helicase inh-1 16µM, Pol beta inh inconclusive, Pol eta inh-1 8.9µM, FEN1 inh-1 79µM | Pol eta inh-2 inconclusive | WRN helicase inh-2 6.1µM | TO DNA binding 19µM | BLM counter 2.2µM
c1nc(N2CCC(N3CCCC3)CC2)c2cc(-c3ccc4c(c3)OCO4)ccc2n1	none (no result: WRN helicase inh-1, Pol beta inh, Pol kappa inh-1, POLI inh, Pol eta inh-1, FEN1 inh-1) | FEN1 inh-2 33.8
O=C1c2cccc3cccc(c23)C(=O)N1OS(=O)(=O)c1ccccc1	FEN1 inh-1 inconclusive
O=C(Nc1ccc(F)c(Cl)c1)N1CCC(CN2CCc3ccccc3C2)CC1	none (no result: WRN helicase inh-1)
CCC(Sc1nc(-c2ccccc2)c(C#N)c(=O)[nH]1)C(=O)Nc1nnc(C)s1 (stereo not drawn)	POLI inh inconclusive, FEN1 inh-1 inconclusive | FEN1 inh-2 47.8
N#Cc1c(C(=O)c2cccs2)no[n+]1[O-]	none (no result: WRN helicase inh-1, Pol beta inh, Pol kappa inh-1, POLI inh, Pol eta inh-1, FEN1 inh-1) | Pol eta inh-2 inconclusive | WRN helicase inh-2 21.5µM | TO DNA binding inactive | BLM counter 24.1µM
O=c1c(Br)ccc(Br)cc1Br	WRN helicase inh-1 10µM, POLI inh 7.1µM, Pol eta inh-1 28µM, FEN1 inh-1 inconclusive (no result: Pol beta inh) | Pol eta inh-2 inconclusive | WRN helicase inh-2 24µM | TO DNA binding inactive | BLM counter 22µM
Cn1cncc1CNc1ncnc2ccc(-c3ccc4c(c3)OCO4)cc12	none (no result: WRN helicase inh-1, Pol beta inh, Pol kappa inh-1, POLI inh, Pol eta inh-1, FEN1 inh-1) | FEN1 inh-2 inconclusive
O=C(Cn1c(=O)n(Cc2ccc(F)cc2)c(=O)c2sc3ccccc3c21)NCc1ccccc1Cl	none (no result: WRN helicase inh-1)
O=C1/C(=C/C=C/c2ccco2)SC(=S)N1c1ccc(O)cc1	WRN helicase inh-1 32µM, Pol beta inh 3.2µM, Pol kappa inh-1 7.9µM, POLI inh inconclusive, Pol eta inh-1 3.5µM, FEN1 inh-1 14µM | Pol eta inh-2 60 | WRN helicase inh-2 12µM | TO DNA binding inconclusive | BLM counter 8.6µM
COc1cc(NS(=O)(=O)c2ccc(NC(=S)NC(=O)c3sc4cc(F)ccc4c3Cl)cc2)nc(OC)n1	WRN helicase inh-1 inconclusive, POLI inh inconclusive, Pol eta inh-1 45µM, FEN1 inh-1 inconclusive | Pol eta inh-2 43 | FEN1 inh-2 inconclusive | WRN helicase inh-2 22µM | TO DNA binding inactive | BLM counter 24µM
C=CCn1c(SCC(=O)c2ccc(O)c(O)c2)nnc1-c1cccc(C)c1	WRN helicase inh-1 20µM, Pol kappa inh-1 45µM, POLI inh 79µM, Pol eta inh-1 16µM (no result: Pol beta inh) | Pol eta inh-2 inconclusive | WRN helicase inh-2 8.6µM | TO DNA binding inactive | BLM counter inconclusive
O=C(O)/C=C/C(=O)c1ccc2c(c1)CCc1ccccc1-2	WRN helicase inh-1 1.5µM, POLI inh 1.6µM, Pol eta inh-1 35µM, FEN1 inh-1 inconclusive (no result: Pol beta inh) | Pol eta inh-2 inconclusive | WRN helicase inh-2 inconclusive | TO DNA binding inactive | BLM counter 19µM
COc1cccc(C(=O)Nc2cccc(C(=O)NC3=NN(c4c(Cl)cc(Cl)cc4Cl)C(=O)C3)c2)c1	WRN helicase inh-1 inconclusive, Pol beta inh 14µM, Pol kappa inh-1 22µM, POLI inh inconclusive, Pol eta inh-1 40µM, FEN1 inh-1 inconclusive | Pol eta inh-2 76 | WRN helicase inh-2 inconclusive | TO DNA binding inconclusive | BLM counter inconclusive
N=C1S/C(=C\c2ccc(-c3cccc(Cl)c3)o2)C(=O)N1c1nccs1	WRN helicase inh-1 45µM, Pol beta inh 8.9µM, POLI inh inconclusive, Pol eta inh-1 10µM, FEN1 inh-1 inconclusive | Pol kappa inh-2 24 | Pol eta inh-2 inconclusive | WRN helicase inh-2 22µM | TO DNA binding 17µM | BLM counter 7.6µM
CSc1cc2c(s1)c1cnn(Cc3cccc(N)c3)c(=O)c1n2C	none (no result: WRN helicase inh-1, Pol beta inh, Pol kappa inh-1, POLI inh, Pol eta inh-1, FEN1 inh-1) | WRN helicase inh-2 inactive | TO DNA binding inactive | BLM counter inconclusive
Cc1csc(N/N=C/c2ccc(O)c([N+](=O)[O-])c2)n1	WRN helicase inh-1 inconclusive, Pol beta inh 25µM, Pol kappa inh-1 22µM, POLI inh 13µM, Pol eta inh-1 7.1µM, FEN1 inh-1 79µM | Pol eta inh-2 38 | FEN1 inh-2 67
